# Results as given in paper PMC7862700, “An all-to-all approach to the identification of sequence-specific readers for epigenetic DNA modifications on cytosine”.
# How the values were obtained:
# Test in all cases: DAPPL (digital affinity profiling via proximity ligation, sequencing); 10 mM Tris-HCl pH 7.5, 50 mM NaCl, 1 mM DTT, 4% glycerol, room temperature, 30 min; GST-TFs on glutathione beads, 16-mer random dsDNA library, 0.1% formaldehyde crosslink after washing; high values mean tight binding
# [1] = biological target: T1, FLI1 (Homo sapiens, UniProt Q01543 1-452); settings: protein: recombinant; tags: N-terminal GST; dsDNA, one strand shown
# T1 sequence: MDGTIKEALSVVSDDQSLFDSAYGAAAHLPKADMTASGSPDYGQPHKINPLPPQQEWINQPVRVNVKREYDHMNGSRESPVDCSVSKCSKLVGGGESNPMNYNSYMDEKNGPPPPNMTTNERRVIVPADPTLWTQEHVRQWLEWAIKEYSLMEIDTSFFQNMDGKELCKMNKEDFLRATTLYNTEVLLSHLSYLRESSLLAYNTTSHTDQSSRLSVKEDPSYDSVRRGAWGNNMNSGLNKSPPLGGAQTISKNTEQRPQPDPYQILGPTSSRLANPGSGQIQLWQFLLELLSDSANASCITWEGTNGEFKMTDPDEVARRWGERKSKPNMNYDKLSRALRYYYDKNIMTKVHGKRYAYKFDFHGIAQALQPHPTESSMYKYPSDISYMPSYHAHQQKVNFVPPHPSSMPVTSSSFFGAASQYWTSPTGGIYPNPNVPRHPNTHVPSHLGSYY
# Outline: (§1)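 GST fusions of human transcription factors were expressed in yeast and captured with glutathione beads. Once given DNA barcodes and pooled alongside a tag-only sample, they were incubated for 30 min at room temperature with 200 nmole of a random double-stranded 16-mer DNA library in Tris/NaCl/DTT/glycerol buffer, then washed, crosslinked (0.1% formaldehyde), proximity-ligated, PCR-amplified and sequenced on an Illumina NextSeq500. The binding signal of each hexamer is its read frequency for a factor divided by its frequency for the tag-only sample.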
# [2] = biological target: T2, ELK1 (Homo sapiens, UniProt P19419 1-428); settings: protein: recombinant; tags: N-terminal GST; dsDNA, one strand shown
# T2 sequence: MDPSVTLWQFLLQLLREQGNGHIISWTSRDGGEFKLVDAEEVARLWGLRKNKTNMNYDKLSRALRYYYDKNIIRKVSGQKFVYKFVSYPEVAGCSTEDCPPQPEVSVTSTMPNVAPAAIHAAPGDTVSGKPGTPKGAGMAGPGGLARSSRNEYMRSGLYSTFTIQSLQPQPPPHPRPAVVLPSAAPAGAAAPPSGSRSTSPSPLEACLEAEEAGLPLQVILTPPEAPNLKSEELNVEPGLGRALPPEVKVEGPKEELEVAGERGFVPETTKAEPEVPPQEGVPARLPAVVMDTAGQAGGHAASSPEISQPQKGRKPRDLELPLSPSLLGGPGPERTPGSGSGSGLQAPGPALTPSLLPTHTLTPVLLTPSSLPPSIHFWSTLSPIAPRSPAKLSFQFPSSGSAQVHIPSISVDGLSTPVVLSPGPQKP
# Outline: as §1
# [3] = biological target: T3, GABPA (Homo sapiens, UniProt Q06546 1-454); settings: protein: recombinant; tags: N-terminal GST; dsDNA, one strand shown
# T3 sequence: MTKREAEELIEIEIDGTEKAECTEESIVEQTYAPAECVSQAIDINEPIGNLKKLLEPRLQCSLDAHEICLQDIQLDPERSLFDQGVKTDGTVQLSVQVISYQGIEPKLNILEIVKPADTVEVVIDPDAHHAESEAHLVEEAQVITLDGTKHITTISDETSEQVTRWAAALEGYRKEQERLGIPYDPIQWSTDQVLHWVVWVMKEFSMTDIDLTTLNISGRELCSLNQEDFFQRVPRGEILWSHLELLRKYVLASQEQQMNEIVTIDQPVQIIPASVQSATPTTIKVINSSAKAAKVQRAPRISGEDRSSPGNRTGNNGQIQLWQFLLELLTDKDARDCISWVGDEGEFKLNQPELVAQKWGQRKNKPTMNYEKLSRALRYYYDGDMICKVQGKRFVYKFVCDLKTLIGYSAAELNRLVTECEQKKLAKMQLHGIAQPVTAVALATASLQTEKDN
# Outline: as §1
# [4] = biological target: T4, ERG (Homo sapiens, UniProt P11308 1-479); settings: protein: recombinant; tags: N-terminal GST; dsDNA, one strand shown
# T4 sequence: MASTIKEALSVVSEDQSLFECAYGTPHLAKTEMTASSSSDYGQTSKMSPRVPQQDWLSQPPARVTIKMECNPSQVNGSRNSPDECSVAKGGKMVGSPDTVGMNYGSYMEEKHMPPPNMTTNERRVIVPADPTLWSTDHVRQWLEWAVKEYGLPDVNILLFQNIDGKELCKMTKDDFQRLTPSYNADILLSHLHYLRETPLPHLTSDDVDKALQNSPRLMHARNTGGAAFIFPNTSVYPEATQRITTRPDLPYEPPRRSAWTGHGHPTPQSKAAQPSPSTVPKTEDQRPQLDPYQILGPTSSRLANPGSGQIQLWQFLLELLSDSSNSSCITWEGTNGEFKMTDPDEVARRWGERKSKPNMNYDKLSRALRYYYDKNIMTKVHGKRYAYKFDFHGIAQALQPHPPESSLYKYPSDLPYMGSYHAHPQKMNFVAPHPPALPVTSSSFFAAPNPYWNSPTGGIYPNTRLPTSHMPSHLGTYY
# Outline: as §1
# [5] = biological target: ELF1 (Homo sapiens, UniProt P32519 1-619); settings: protein: recombinant; tags: N-terminal GST; dsDNA, one strand shown
# ELF1, sequence (P32519 whole entry): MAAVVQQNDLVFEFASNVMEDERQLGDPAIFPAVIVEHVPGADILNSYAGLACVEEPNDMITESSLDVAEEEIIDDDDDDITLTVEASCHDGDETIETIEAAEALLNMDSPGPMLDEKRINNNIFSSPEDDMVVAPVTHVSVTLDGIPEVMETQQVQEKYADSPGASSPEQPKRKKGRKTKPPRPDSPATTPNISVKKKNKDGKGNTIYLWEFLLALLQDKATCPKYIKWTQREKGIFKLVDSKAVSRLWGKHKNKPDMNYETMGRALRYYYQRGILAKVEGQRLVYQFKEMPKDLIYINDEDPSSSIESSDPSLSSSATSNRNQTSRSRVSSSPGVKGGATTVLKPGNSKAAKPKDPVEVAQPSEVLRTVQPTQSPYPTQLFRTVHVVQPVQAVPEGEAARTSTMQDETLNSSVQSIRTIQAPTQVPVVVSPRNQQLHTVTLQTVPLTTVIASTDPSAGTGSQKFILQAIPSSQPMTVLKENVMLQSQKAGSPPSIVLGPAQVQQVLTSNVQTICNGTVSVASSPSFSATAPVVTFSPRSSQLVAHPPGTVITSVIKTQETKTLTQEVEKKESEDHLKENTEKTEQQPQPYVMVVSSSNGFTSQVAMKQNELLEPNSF
# Outline: as §1
# [6] = biological target: T5, EHF (Homo sapiens, UniProt Q9NZC4 1-300); settings: protein: recombinant; tags: N-terminal GST; dsDNA, one strand shown
# T5 sequence: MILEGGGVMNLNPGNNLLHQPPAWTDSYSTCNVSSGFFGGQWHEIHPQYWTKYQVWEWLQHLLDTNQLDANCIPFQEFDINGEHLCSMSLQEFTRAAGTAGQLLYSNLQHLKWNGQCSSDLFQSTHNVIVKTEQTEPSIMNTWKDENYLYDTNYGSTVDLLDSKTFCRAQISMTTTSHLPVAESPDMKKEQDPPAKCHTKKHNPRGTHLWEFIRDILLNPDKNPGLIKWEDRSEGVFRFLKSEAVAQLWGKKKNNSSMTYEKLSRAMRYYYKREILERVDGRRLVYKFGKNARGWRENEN
# Outline: as §1
# [7] = biological target: SPI1 (Homo sapiens, UniProt P17947 1-270); settings: protein: recombinant; tags: N-terminal GST; dsDNA, one strand shown
# Outline: as §1
# [8] = biological target: SPIB (Homo sapiens, UniProt Q01892 1-262); settings: protein: recombinant; tags: N-terminal GST; dsDNA, one strand shown
# SPIB, sequence (Q01892 whole entry): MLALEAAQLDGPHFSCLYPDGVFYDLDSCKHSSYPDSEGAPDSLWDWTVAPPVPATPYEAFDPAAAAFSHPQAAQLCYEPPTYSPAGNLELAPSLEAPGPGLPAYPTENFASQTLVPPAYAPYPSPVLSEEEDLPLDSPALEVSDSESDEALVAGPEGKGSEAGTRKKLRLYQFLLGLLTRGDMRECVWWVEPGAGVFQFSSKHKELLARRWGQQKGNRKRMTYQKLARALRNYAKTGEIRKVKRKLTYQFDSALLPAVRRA
# Outline: as §1
# [9] = biological target: T6, ELK3 (Homo sapiens, UniProt P41970 1-407); settings: protein: recombinant; tags: N-terminal GST; dsDNA, one strand shown
# T6 sequence: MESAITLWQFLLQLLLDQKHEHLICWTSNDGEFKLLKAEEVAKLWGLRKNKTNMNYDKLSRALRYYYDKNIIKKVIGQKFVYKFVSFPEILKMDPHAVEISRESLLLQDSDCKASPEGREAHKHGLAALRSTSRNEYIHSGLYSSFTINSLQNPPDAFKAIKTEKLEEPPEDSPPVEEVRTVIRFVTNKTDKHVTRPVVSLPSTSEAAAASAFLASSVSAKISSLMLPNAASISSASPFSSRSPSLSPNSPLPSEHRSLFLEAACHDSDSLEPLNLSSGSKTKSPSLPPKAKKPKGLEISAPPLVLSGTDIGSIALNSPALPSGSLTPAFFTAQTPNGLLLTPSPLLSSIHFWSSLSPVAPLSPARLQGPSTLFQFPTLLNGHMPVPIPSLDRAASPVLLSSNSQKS
# Outline: as §1
# [10] = biological target: T7, FEV (Homo sapiens, UniProt Q99581 1-238); settings: protein: recombinant; tags: N-terminal GST; dsDNA, one strand shown
# T7 sequence: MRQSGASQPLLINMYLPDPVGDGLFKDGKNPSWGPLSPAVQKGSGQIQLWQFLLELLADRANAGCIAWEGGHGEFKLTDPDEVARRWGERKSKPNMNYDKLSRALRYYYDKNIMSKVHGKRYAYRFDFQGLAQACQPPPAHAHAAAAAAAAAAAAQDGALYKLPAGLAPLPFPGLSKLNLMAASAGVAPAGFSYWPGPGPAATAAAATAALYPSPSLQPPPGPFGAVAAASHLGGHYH
# Outline: as §1
# [11] = biological target: ETV5 (Homo sapiens, UniProt P41161 1-510); settings: protein: recombinant; tags: N-terminal GST; dsDNA, one strand shown
# ETV5, sequence (P41161 whole entry): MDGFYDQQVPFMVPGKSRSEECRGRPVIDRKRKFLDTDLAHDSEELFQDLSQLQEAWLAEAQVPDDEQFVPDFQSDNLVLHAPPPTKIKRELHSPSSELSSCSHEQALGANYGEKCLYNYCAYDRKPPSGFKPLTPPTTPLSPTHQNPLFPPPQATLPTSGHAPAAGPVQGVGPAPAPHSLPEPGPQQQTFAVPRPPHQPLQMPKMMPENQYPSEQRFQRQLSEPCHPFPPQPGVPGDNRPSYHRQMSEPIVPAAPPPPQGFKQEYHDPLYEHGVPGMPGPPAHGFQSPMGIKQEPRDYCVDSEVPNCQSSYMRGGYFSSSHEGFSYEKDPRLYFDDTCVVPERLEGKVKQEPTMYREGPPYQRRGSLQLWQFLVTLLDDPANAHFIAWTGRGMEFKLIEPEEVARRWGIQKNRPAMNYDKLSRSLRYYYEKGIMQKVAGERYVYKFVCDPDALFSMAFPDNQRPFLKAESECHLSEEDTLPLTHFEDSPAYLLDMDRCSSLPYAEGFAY
# Outline: as §1
# [12] = biological target: HSF1 (Homo sapiens, UniProt Q00613 1-529); settings: protein: recombinant; tags: N-terminal GST; chain copies: 3; dsDNA, one strand shown
# HSF1, sequence (Q00613 whole entry): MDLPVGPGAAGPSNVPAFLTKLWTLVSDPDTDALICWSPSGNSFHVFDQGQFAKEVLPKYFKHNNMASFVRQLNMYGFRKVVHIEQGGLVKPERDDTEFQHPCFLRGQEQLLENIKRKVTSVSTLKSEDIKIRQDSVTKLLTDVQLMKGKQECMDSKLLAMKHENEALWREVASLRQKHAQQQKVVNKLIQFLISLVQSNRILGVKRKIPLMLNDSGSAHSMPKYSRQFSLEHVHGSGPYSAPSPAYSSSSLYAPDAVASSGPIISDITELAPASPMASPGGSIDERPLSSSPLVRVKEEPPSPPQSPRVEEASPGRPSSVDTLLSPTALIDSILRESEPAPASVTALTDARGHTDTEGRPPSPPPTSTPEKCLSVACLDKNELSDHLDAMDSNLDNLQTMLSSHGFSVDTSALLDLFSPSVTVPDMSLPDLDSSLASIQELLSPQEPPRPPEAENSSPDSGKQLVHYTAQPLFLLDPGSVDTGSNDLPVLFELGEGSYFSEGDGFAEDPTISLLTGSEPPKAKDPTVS
# Outline: as §1
# [13] = biological target: T8, SPIC (Homo sapiens, UniProt Q8N5J4 1-248); settings: protein: recombinant; tags: N-terminal GST; dsDNA, one strand shown
# T8 sequence: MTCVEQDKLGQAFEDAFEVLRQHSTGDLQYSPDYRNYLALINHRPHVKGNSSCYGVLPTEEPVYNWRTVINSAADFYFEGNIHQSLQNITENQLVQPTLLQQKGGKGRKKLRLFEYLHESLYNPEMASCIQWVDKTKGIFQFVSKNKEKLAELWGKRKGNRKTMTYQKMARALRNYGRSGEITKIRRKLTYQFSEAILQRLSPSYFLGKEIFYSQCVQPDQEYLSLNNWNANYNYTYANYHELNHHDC
# Outline: as §1
# [14] = biological target: ELF4 (Homo sapiens, UniProt Q99607 1-663); settings: protein: recombinant; tags: N-terminal GST; dsDNA, one strand shown
# ELF4, sequence (Q99607 whole entry): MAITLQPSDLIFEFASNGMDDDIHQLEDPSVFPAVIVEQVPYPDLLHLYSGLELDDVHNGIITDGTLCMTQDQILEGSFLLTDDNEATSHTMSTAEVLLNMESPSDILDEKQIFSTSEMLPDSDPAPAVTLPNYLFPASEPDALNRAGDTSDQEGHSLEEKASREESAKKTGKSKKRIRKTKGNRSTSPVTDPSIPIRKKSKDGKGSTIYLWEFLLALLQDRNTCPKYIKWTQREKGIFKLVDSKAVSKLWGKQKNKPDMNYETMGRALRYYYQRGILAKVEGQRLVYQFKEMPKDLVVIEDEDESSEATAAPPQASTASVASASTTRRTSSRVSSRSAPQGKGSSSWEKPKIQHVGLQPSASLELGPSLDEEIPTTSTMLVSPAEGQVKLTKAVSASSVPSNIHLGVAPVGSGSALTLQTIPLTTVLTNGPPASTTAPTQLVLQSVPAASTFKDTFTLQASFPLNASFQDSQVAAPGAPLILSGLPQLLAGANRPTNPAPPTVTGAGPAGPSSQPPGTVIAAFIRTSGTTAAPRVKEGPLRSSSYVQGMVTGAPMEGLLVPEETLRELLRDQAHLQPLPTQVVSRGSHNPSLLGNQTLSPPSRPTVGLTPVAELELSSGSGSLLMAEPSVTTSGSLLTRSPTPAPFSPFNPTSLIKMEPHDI
# Outline: as §1
# [15] = biological target: T9, ELK4 (Homo sapiens, UniProt P28324-2 1-405); settings: protein: recombinant; tags: N-terminal GST; dsDNA, one strand shown
# T9 sequence: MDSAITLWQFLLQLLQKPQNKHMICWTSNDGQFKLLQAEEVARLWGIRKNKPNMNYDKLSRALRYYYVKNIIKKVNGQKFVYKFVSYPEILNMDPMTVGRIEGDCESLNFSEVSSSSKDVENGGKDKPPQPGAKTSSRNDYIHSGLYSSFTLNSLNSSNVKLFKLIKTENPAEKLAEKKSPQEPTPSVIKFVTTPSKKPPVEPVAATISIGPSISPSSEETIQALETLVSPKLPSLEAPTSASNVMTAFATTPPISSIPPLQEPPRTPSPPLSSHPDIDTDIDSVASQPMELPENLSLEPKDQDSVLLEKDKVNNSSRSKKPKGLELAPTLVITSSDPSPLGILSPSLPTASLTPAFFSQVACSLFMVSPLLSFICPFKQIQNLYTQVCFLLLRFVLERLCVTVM
# Outline: as §1
# [16] = biological target: T10, ETV2 (Homo sapiens, UniProt O00321 1-342); settings: protein: recombinant; tags: N-terminal GST; dsDNA, one strand shown
# T10 sequence: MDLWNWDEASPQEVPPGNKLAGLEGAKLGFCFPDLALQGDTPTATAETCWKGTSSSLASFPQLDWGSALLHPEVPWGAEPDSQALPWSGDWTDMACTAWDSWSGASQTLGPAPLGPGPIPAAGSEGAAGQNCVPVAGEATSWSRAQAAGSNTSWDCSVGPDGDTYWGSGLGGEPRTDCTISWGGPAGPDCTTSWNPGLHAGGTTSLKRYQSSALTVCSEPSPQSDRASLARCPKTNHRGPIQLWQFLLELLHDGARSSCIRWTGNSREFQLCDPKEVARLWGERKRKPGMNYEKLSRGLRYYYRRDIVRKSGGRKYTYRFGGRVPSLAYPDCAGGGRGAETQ
# Outline: as §1
# [17] = biological target: T11, ELF3 (Homo sapiens, UniProt P78545 1-371); settings: protein: recombinant; tags: N-terminal GST; dsDNA, one strand shown
# T11 sequence: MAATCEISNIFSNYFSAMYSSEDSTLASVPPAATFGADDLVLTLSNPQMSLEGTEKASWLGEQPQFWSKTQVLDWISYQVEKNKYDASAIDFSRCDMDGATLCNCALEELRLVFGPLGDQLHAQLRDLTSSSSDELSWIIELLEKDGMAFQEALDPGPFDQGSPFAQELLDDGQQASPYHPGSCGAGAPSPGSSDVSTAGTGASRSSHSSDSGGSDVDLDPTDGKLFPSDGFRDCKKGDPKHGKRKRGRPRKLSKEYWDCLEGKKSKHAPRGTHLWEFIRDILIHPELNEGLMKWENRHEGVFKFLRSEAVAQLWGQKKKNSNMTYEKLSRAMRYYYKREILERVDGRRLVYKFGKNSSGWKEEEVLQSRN
# Outline: as §1
# [18] = biological target: ETV1 (Homo sapiens, UniProt P50549 1-477); settings: protein: recombinant; tags: N-terminal GST; dsDNA, one strand shown
# ETV1, sequence (P50549 whole entry): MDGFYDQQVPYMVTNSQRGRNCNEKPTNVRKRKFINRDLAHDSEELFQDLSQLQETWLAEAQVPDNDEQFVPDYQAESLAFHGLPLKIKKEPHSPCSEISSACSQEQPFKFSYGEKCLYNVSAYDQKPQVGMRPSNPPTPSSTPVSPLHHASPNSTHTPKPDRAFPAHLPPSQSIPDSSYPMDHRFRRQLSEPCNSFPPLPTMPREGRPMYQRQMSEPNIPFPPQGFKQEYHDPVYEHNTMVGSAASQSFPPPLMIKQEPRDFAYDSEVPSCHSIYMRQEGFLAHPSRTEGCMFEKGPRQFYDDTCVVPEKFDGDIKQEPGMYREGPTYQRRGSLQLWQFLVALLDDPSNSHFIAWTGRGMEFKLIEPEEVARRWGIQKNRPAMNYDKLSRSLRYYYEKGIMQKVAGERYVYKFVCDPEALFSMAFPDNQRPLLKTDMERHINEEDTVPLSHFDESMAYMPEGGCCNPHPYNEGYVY
# Outline: as §1
sequence,measurement,setting,value
GAACCC,binding signal,[1],"1.12 fold enrichment (6-mer frequency, TF over GST control)"
same,binding signal,[2],"1.19 fold enrichment (6-mer frequency, TF over GST control)"
same,binding signal,[3],"1.16 fold enrichment (6-mer frequency, TF over GST control)"
same,binding signal,[4],"1.18 fold enrichment (6-mer frequency, TF over GST control)"
same,binding signal,[5],"1.14 fold enrichment (6-mer frequency, TF over GST control)"
same,binding signal,[6],"1.13 fold enrichment (6-mer frequency, TF over GST control)"
same,binding signal,[7],"1.16 fold enrichment (6-mer frequency, TF over GST control)"
same,binding signal,[8],"1.06 fold enrichment (6-mer frequency, TF over GST control)"
same,binding signal,[9],"1.19 fold enrichment (6-mer frequency, TF over GST control)"
same,binding signal,[10],"1.17 fold enrichment (6-mer frequency, TF over GST control)"
same,binding signal,[11],"1.2 fold enrichment (6-mer frequency, TF over GST control)"
same,binding signal,[12],"1.03 fold enrichment (6-mer frequency, TF over GST control)"
same,binding signal,[13],"1.29 fold enrichment (6-mer frequency, TF over GST control)"
same,binding signal,[14],"1.22 fold enrichment (6-mer frequency, TF over GST control)"
same,binding signal,[15],"1.2 fold enrichment (6-mer frequency, TF over GST control)"
same,binding signal,[16],"1 fold enrichment (6-mer frequency, TF over GST control)"
same,binding signal,[17],"1.05 fold enrichment (6-mer frequency, TF over GST control)"
same,binding signal,[18],"1.19 fold enrichment (6-mer frequency, TF over GST control)"
